The record followed here is PubChem BioAssay (NCATS).

Molecules are shown by their SMILES. Records with an inconclusive call do not appear. A call without a number means that no potency is given here. Calls of active or inactive are those of the source. Unless noted, the call rests on the fitted dose curve; in most records, active means well fitted curve in the direction sought with a large enough effect; inconclusive means small, poorly fitted or top-dose-only effect, or another doubt; inactive means no such curve, though single readings can be large; an effect the other way counts as inactive or inconclusive.

The nature of assay [1]: qHTS assay for measurement of the activity of small molecule inhibitors on Zika virus induced Caspase-3 activity in human iPSC derived neural progenitor cells (hNPCs) (AID 1224857). Further: nearly all actives have a fitted effect of over 65% in size. Summed up:
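Cells were plated at 350 per well and grown 16 to 20 hours. Compound pretreatment lasted one hour, after which ZIKV (2 FFU/cell) was added for 6 hours. Percent inhibition was normalized between uninfected and infected controls.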

The nature of assay [2]: qHTS assay for measurement of the activity of small molecule inhibitors on Zika virus induced Caspase-3 activity in human astrocytoma cells (AID 1224859). Summed up:
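Percent inhibition of virus-induced caspase-3/7 signal is calculated against uninfected and ZIKV-infected control cells. Cells are SNB-19, infected at 2 FFU/cell for 6 h after 1 h compound exposure.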

Assay [3] in a line: P-glycoprotein substrates identified in KB-3-1 adenocarcinoma cell line, qHTS therapeutic library screen (AID 1346986). Further: nearly all actives have a fitted effect of over 60% in size. Summed up:
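Counter-screen: cherry-picked hits retested in the KB pair and in HEK-293 pcDNA/MDR-19 cells ± tariquidar. Primary screen used 72 h CellTiter-Glo viability in KB-3-1 and KB-8-5-11.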

A short description of assay [4]: qHTS assay for cell viability of the p53RE-bla HCT-116 cell line (AID 743292). Further: nearly all actives have a fitted effect of over 55% in size. Further: potency means the concentration at half of the fitted maximal effect. The gist of the method:
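Compound-exposed HCT-116 (p53RE-bla) cells, 4,000 per well, were kept 16 h at 37 C following a 5 h preincubation. Cell number was estimated from total ATP by CellTiter-Glo luminescence read after 30 min at room temperature.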

Assay [5] can be described thus: qHTS profiling of the MIPE4 collection as inhibitors of Plasmodium falciparum (3D7) proliferation (AID 743344; call rule not given here). As to conditions: P. falciparum 3D7 in erythrocytes, SYBR Green DNA fluorescence, 72 h; at 28.5 µM (top of the series) unless noted. Summed up:
(§1)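 Erythrocytes infected with P. falciparum (0.3% parasitemia, 2.5% hematocrit) incubated with compounds 72 h at 37 C, 5% CO2. Lysis with saponin/Triton buffer containing SYBR Green I, overnight at room temperature in the dark; DNA fluorescence (485/535 nm) normalised to 0.29 uM artemisinin and DMSO.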

The nature of assay [6]: qHTS profiling of the MIPE4 collection as inhibitors of Plasmodium falciparum (DD2) proliferation (AID 743345; call rule not given here). As to conditions: P. falciparum Dd2 in erythrocytes, SYBR Green DNA, 72 h; at 28.5 µM (top of the series) unless noted. Summed up:
as §1
A general note: qHTS replaces the single test concentration by a dilution series.

The nature of assay [7]: qHTS profiling of the MIPE4 collection as inhibitors of Plasmodium falciparum (DD2) proliferation (Rep 2) (AID 743346; call rule not given here). As to conditions: P. falciparum Dd2 in erythrocytes, SYBR Green DNA, 72 h; at 28.5 µM (top of the series) unless noted. The gist of the method:
as §1

Assay [8] in a line: qHTS profiling of the MIPE4 collection as inhibitors of Plasmodium falciparum (HB3) proliferation (AID 743347; call rule not given here). The settings on record: P. falciparum HB3 in erythrocytes, SYBR Green DNA, 72 h; at 28.5 µM (top of the series) unless noted. Summed up:
as §1

Assay [9] can be described thus: qHTS profiling for inhibitors of Plasmodium falciparum (3D7) proliferation (AID 743322).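 Further: infected erythrocytes exposed to compound for 72 h before lysis.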 As to conditions: P. falciparum 3D7 proliferation; at 28.7 µM (top of the series). Summed up:
as §1

Assay [10] can be described thus: qHTS profiling for inhibitors of Plasmodium falciparum (DD2) proliferation (AID 743323; call rule not given here). The settings on record: lower = more inhibition; at 28.7 µM (top of the series). Summed up: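 Parasite proliferation measured via DNA-dye fluorescence, as uninfected erythrocytes lack DNA. Cultures at 0.3% parasitemia and 2.5% hematocrit incubated 72 h with compound; signal scaled between vehicle and 0.29 uM artemisinin wells.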

In the case of `Cn1c(=O)c2c(ncn2CC(=O)O)n(C)c1=O`, in assay [1], the Potency result is “inactive”. In assay [2], the outcome was inactive.

On to `C[C@H]1C[C@@H]2[C@H]([C@@H](O)C[C@@]3(C)[C@H]2CC[C@]3(O)C(=O)CO)[C@@]2(C)C=CC(=O)C=C12`, for which the Potency result in [1] was “inactive”. Besides, in assay [2], the molecule was classed as inactive.

Turning to `O=C(O)Cc1ccccc1Oc1ccc(Cl)cc1Cl`, the Potency entry in assay [1] and in [3] was “inactive” in each case. Besides, the call in [2] was inactive.

For `CN(CC1(C)CCCO1)S(=O)(=O)c1ccc(Cl)c(S(N)(=O)=O)c1` (centres undefined), the Potency entry in assay [1] and in assay [3] was “inactive” each time. Also, the call in assay [2] was inactive.

With `COC(=O)C1=C(C)NC(COC(N)=O)=C(C(=O)OC(C)C)C1c1cccc(Cl)c1Cl` (centres undefined), in assay [1], the Potency entry was “inactive”. Besides, in [2], the molecule was classed as inactive.

Regarding `O=C1CC2(CCCC2)CC(=O)N1CCNCC1COc2ccccc2O1` (centres undefined), the Potency result in assay [1] is “inactive”. In addition, the molecule was classed as inactive in assay [2].

For the molecule `CC(C)(C)C1CCC(CC2=C(O)c3ccccc3C(=O)C2=O)CC1` (centres undefined), in assay [1], the Potency entry was “inactive”. In addition, in [2], the molecule was classed as inactive.

Consider `CCc1cc(S(=O)(=O)O)c2cc(C(C)C)cccc1-2`, for which the Potency entry in assay [1] was “inactive”. Moreover, the call in assay [2] was inactive.

Consider `CCOC(=O)NNc1ccc(N(CC)CC(C)O)nn1` (centres undefined), for which, in [1], the Potency result was “inactive”. Moreover, the call in assay [2] was inactive.

In the case of `C=CC[N+]1([C@H]2C[C@H]3[C@@H]4CC[C@H]5C[C@H](OC(C)=O)[C@@H](N6CCCCC6)C[C@]5(C)[C@H]4CC[C@]3(C)[C@H]2OC(=O)CC)CCCCC1`, the Potency entry in assay [1] and in assay [3] was “inactive” in each case. Besides, in assay [2], the molecule was called inactive.

As for `Nc1ccc(O)cc1`, the Potency result in assay [4] and in [1] was “inactive” each time. The molecule was classed as inactive in assay [2].

As for `CCN(CC)CCOc1ccc(/C(=C(\Cl)c2ccccc2)c2ccccc2)cc1`, the Potency in assay [4] is 70.8 µM (active). In assay [1], the Potency entry was “inactive”. Further, the molecule was classed as inactive in [2].

`CCCCCOc1ccc(C2SC(=O)NC2=O)cc1OCC` (centres undefined): the Potency result in [1] and in assay [3] was “inactive” in each case. In assay [2], the outcome was inactive.

In the case of `CC(C)(c1ccc(O)cc1)c1ccc(O)cc1`, the Potency entry in assay [4] and in assay [1] was “inactive” throughout. Moreover, the outcome in [2] was inactive.

For `c1ccc2occc2c1`, the Potency result in assay [4] and in assay [1] was “inactive” each time.

`OCCOCCN1CCN(C(c2ccccc2)c2ccc(Cl)cc2)CC1` (centres undefined): the Potency entry in assay [4] and in [1] was “inactive” each time. In addition, the call in assay [2] was inactive.

With `CCCCCCCCCCCC[N+](C)(C)Cc1ccccc1`, the Potency result in assay [4] and in assay [1] was “inactive” each time.

For the molecule `CCCCCCCCCCCCCCCC[n+]1ccccc1`, the Potency result in [4] and in assay [1] was “inactive” throughout. Further, the outcome in assay [2] was inactive.

As for `Nc1cccc2c(N)cccc12`, the Potency result in [4] and in [1] was “inactive” throughout. In assay [2], the molecule was called inactive.

Consider `COC(=O)c1c(Cl)c(Cl)c(C(=O)OC)c(Cl)c1Cl`, for which the Potency result in [4] and in assay [1] was “inactive” in each case. The outcome in [2] was inactive.

On to `CCCC(=O)c1cc(O)c(O)cc1O`, for which the Potency entry in assay [4] and in assay [1] was “inactive” each time.

Consider `O=C(CCCCCCCCC#CI)Oc1ccccc1`, for which the Potency entry in assay [1] and in assay [3] was “inactive” each time. Moreover, the molecule was classed as inactive in assay [2].

Take `CC(C(O)c1ccccc1)N(C)CCOC(c1ccccc1)c1ccccc1` (centres undefined): in [2], the molecule was called inactive.

For the molecule `COc1cc(NS(=O)(=O)c2ccc(N)cc2)nc(C)n1`, the Potency result in assay [1] and in [3] was “inactive” in each case. Further, the call in assay [2] was inactive.

In assay [5], `CC(NCCC(c1ccccc1)c1ccccc1)c1ccccc1` (centres undefined) showed a parasite growth, % of DMSO control of 9.45%. This molecule had a parasite growth remaining, % of DMSO control (lower = more inhibition) in [6] of 9.26%. Further, the parasite growth, % of control (lower = inhibition) in [7] came to 16.7%. Also, in [8], the growth, % of control turned out to be 3.07%. The Potency result in assay [1] is “inactive”. In addition, in assay [2], the outcome was inactive.

With `CC(C)C(C)(C)C(C)(C)C(C)(C)S`, the Potency result in [4] and in [1] was “inactive” each time.

Take `O=C(Oc1ccccc1)c1ccccc1O`: the Potency result in [4] and in [1] was “inactive” each time. Besides, the result in assay [2] was inactive.

As for `Cc1ncc(CO)c(CO)c1O`, the Potency result in assay [4] and in assay [1] was “inactive” each time. For the same molecule, the call in [2] was inactive.

As to `Cc1ccc(O)cc1`, the Potency result in [4] and in assay [1] was “inactive” each time.

With `CCCCC(CC)COC(=O)c1ccccc1C(=O)O` (centres undefined), the Potency entry in assay [4] and in [1] was “inactive” each time.

For the molecule `COc1cc(C=O)ccc1O`, the Potency result in assay [4] and in [1] was “inactive” in each case. Also, in [2], the result was inactive.

Regarding `OCc1c[nH]c2ccccc12`, the Potency result in assay [4] and in assay [1] was “inactive” in each case. Moreover, the molecule was called inactive in assay [2].

For `CC(=O)OCC(=O)Nc1cc(C#N)cc(NC(=O)COC(C)=O)c1Cl`, the Potency entry in assay [1] and in assay [3] was “inactive” in each case. Moreover, the result in assay [2] was inactive.

For `CC(C(=O)O)c1ccc(/C=C2\CCCCC2=O)cc1` (centres undefined), the Potency entry in assay [1] and in assay [3] was “inactive” throughout. The result in [2] was inactive.

For `O=C(Nc1ccc(Cl)cc1)Nc1ccc(Cl)c(Cl)c1`, the Potency result in assay [4] and in assay [1] was “inactive” throughout. Further, the remaining parasite growth % (stronger effect = lower value) in assay [9] was -1.23%. Further, the activity, percent of control in assay [10] is -0.0718%. Besides, in assay [2], the call was inactive.

On to `Nc1ncnc2n[nH]c(Nc3ccc(F)cc3)c12`, for which the Potency entry in [1] and in assay [3] was “inactive” in each case. Also, the molecule was called inactive in assay [2].

Molecule `NCC[C@H](O)C(=O)N[C@@H]1C[C@H](N)[C@@H](O[C@H]2O[C@H](CN)[C@@H](O)[C@H](O)[C@@H]2O)[C@H](O)[C@@H]1O[C@H]1O[C@H](CO)[C@@H](O)[C@H](N)[C@@H]1O` came in with a parasite growth, % of DMSO control in [5] of 98% [at 0.217 µM]. The molecule further returned a parasite growth remaining, % of DMSO control (lower = more inhibition) in assay [6] of 89.8% [at 0.217 µM]. The parasite growth, % of control (lower = inhibition) in assay [7] came out at 163% [at 0.217 µM]. For the same molecule, in assay [8], the growth, % of control turned out to be 94.3% [at 0.217 µM]. In addition, the values for the activity change, negative = inhibition in [1] and in assay [2] were -1.8% [at 0.568 µM] (inactive) and 13.4% [at 0.568 µM] (inactive), respectively.

Take `CCOC(=O)Oc1ccc(CCNC(=O)[C@H](CCSC)NC(C)=O)cc1OC(=O)OCC`: in assay [2], the result was inactive.

Consider `CN1C(=O)c2ccccc2C1=O`, for which the Potency entry in assay [4] and in assay [1] was “inactive” in each case. Besides, in [2], the outcome was inactive.

Turning to `CC(=O)O[C@H]1CC[C@@]2(C)C(=CC[C@@H]3[C@@H]2CC[C@]2(C)C(C(C)=O)=CC[C@@H]32)C1`, the outcome in [2] was inactive.
